In all, about 33,000 sequences were measured (“e-score”: median about -0.038, highest 2% from about 0.33 on). The sample as a whole holds a higher share of the highest values than the screen did.

For this assay, the target named is T1, GST-Rok-C97-191 (Bacillus subtilis subsp. subtilis str. …, UniProt O34857 97-191).
T1 sequence: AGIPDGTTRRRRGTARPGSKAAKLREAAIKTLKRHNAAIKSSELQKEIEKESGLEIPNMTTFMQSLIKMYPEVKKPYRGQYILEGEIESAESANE
The experiment in a line: protein binding microarray; Rok is a gene silencer of Bacillus subtilis; high values mean tight binding. The following applies: protein: recombinant; tags: GST (pTH5325, pDEST15-Magic modified); dsDNA, one strand shown. The method, boiled down:
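Every oligonucleotide joins a 25-mer constant primer to a 35-mer variable part drawn from a de Bruijn sequence of order 10, so each non-palindromic 8-mer appears at least 32 times and each palindromic 8-mer 16 times. The preference for every 8-mer is reported as a unitless, rank-based enrichment score (E-score). This score spans 0.5 for the most favored 8-mer to −0.5 for the most disfavored.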
As to CTAAAATA, the binding signal was 0.295 E-score.

As for CGGTCCAG, the binding signal was -0.196 E-score.

For AATGTAAA, the binding signal was 0.329 E-score.

Turning to AGACCTGC, the binding signal stood at -0.148 E-score.

Take AGTAGCAA: the binding signal was determined as 0.277 E-score.

Consider GCTGCTAC, for which the binding signal was 0.0824 E-score.

As to CAAACGCC, the binding signal amounted to -0.166 E-score.

Consider AAGGTTGG, for which the binding signal worked out at -0.0102 E-score.

Turning to CATGCTCC, the binding signal was -0.102 E-score.

With CCAGTTCG, the binding signal came out at -0.177 E-score.

On to CATGTCCG, for which the binding signal came out at 0.0905 E-score.

For AATATTAC, the binding signal was 0.284 E-score.

Take CCTAATGC: the binding signal stood at -0.154 E-score.

For the sequence GATGTACA, the binding signal was 0.29 E-score.

For the sequence ACAACTTG, the binding signal worked out at 0.173 E-score.

As for TCCTGCGA, the binding signal was -0.149 E-score.

As for CTACTACA, the binding signal worked out at 0.366 E-score.

Turning to AGCGACCT, the binding signal came out at 0.06 E-score.

Turning to CCTTTTCC, the binding signal was found to be -0.198 E-score.

CCCGAAAC: the binding signal was -0.179 E-score.

Turning to AAGTTGGA, the binding signal came out at -0.145 E-score.

For GAATACTA, the binding signal is 0.209 E-score.

With AGTAATCG, the binding signal was 0.0918 E-score.

Turning to ATATAGCG, the binding signal was found to be 0.349 E-score.

As for GTTTAGTA, the binding signal is 0.31 E-score.

Consider CGAGAAGA, for which the binding signal was -0.0403 E-score.

For the sequence ATAACTAA, the binding signal is 0.249 E-score.

In the case of CGTATATA, the binding signal amounted to 0.258 E-score.

Turning to AAATAGCG, the binding signal was determined as 0.13 E-score.

In the case of ATTACTAA, the binding signal stood at 0.326 E-score.

On to CAACCATC, for which the binding signal amounted to -0.0304 E-score.

As for ATGCGGCG, the binding signal came out at -0.186 E-score.

As to GATAGATC, the binding signal is 0.268 E-score.

As to ATAATTTG, the binding signal was found to be 0.344 E-score.

Regarding AATAAGAC, the binding signal is 0.0721 E-score.

As for CACATCTA, the binding signal is 0.151 E-score.

In the case of CGAGTCTA, the binding signal was -0.0403 E-score.

As for ACTAAATA, the binding signal was determined as 0.354 E-score.

On to GGTAAAAA, for which the binding signal was found to be 0.379 E-score.

Regarding CTCTATAC, the binding signal came to 0.143 E-score.

For AATGGTAG, the binding signal was 0.441 E-score.

Turning to AAACCACC, the binding signal worked out at -0.1 E-score.

As for GAGGGAAC, the binding signal was -0.0649 E-score.

AATCTAGC: the binding signal was 0.234 E-score.

Regarding AGAGACTG, the binding signal was 0.0621 E-score.

For the sequence GATAGCGA, the binding signal came out at 0.0913 E-score.

Take TTAATTAA: the binding signal was found to be 0.346 E-score.

Take ATACTAAA: the binding signal is 0.39 E-score.

With TACATCTA, the binding signal came to 0.369 E-score.

Consider GACAAGGC, for which the binding signal was determined as -0.188 E-score.

ATATACTA: the binding signal was determined as 0.436 E-score.

With TGGAGGAA, the binding signal worked out at -0.00731 E-score.

As to AAGAGAGC, the binding signal came to -0.136 E-score.

On to CTTTGTAC, for which the binding signal came to 0.249 E-score.

For AGCTTTCG, the binding signal is -0.16 E-score.

As to CGTTATCA, the binding signal was 0.165 E-score.

Consider ATCTACTG, for which the binding signal was 0.423 E-score.

As to AATACACA, the binding signal stood at 0.173 E-score.

For AATATACG, the binding signal is 0.225 E-score.

ACCATATG: the binding signal is 0.229 E-score.

Take TCATGAAA: the binding signal is 0.0251 E-score.

In the case of GTAACTAA, the binding signal amounted to 0.353 E-score.

As to CACATGCA, the binding signal is 0.206 E-score.

As to ACGAATAG, the binding signal amounted to 0.0145 E-score.

As for CGATAGAA, the binding signal was 0.359 E-score.

For CTACTGTA, the binding signal is 0.384 E-score.

Take CAATAAAA: the binding signal was 0.239 E-score.

With GCTCGCAA, the binding signal came out at -0.145 E-score.

With ATGCATAC, the binding signal was 0.0643 E-score.

Consider GAACATAA, for which the binding signal stood at 0.144 E-score.

Turning to CGTCAACC, the binding signal is -0.182 E-score.

Regarding TACTAATA, the binding signal came to 0.298 E-score.

As to GTTAGATA, the binding signal was 0.321 E-score.

With ATATTTGC, the binding signal was 0.295 E-score.

As to ATTAGGAA, the binding signal was -0.056 E-score.

CGTACTAG: the binding signal was 0.0424 E-score.

On to TGCGCGCA, for which the binding signal was 0.0584 E-score.

Turning to AAAAAATA, the binding signal is 0.323 E-score.

Consider GTACGCCA, for which the binding signal worked out at -0.0805 E-score.

For the sequence CTATGAGC, the binding signal was -0.0781 E-score.

ACTATTAT: the binding signal stood at 0.364 E-score.

Turning to GGCGAAGA, the binding signal was determined as -0.0389 E-score.

For TACCATAA, the binding signal turned out to be 0.354 E-score.

Consider AGAGGCAT, for which the binding signal is 0.0046 E-score.

For CACTACCA, the binding signal is 0.0866 E-score.

Consider CCAACTCG, for which the binding signal is -0.0471 E-score.

Take ACGGCAAT: the binding signal worked out at 0.0959 E-score.

In the case of AAATTCTT, the binding signal worked out at 0.105 E-score.

Consider AAATATTG, for which the binding signal came out at 0.286 E-score.

As to AAATAGCA, the binding signal was determined as 0.0458 E-score.

With CGATAAGA, the binding signal was found to be 0.0724 E-score.

On to CAAATACC, for which the binding signal turned out to be 0.114 E-score.

Take AGACGTGC: the binding signal was -0.045 E-score.

In the case of CAACCCTG, the binding signal worked out at -0.104 E-score.

For GCAGATAA, the binding signal worked out at 0.127 E-score.

GATGCATA: the binding signal stood at 0.176 E-score.

Regarding CCAAACTC, the binding signal is -0.0249 E-score.

Take GTAATATA: the binding signal was determined as 0.335 E-score.

As for GATCTAAC, the binding signal was 0.0254 E-score.

TAATTCCA: the binding signal stood at 0.207 E-score.

In the case of CTATCTTA, the binding signal turned out to be 0.227 E-score.

As to ATTTTCTC, the binding signal amounted to 0.255 E-score.

On to AACTACCT, for which the binding signal turned out to be 0.412 E-score.

Take CCTACTAG: the binding signal worked out at 0.18 E-score.

As for TGACTCCA, the binding signal is -0.0987 E-score.

As for ATACATAT, the binding signal worked out at 0.377 E-score.

For the sequence AATTACTG, the binding signal turned out to be 0.253 E-score.

AACTTCTA: the binding signal came out at 0.246 E-score.

On to CCATATTA, for which the binding signal was 0.121 E-score.

Regarding CATATACA, the binding signal was 0.22 E-score.

Consider CTACTTAA, for which the binding signal amounted to 0.387 E-score.

In the case of GACAACTA, the binding signal is 0.295 E-score.

For CGGAGAAC, the binding signal was 0.0827 E-score.

With CGGTCGCA, the binding signal turned out to be -0.0742 E-score.

In the case of CCAATTAG, the binding signal stood at -0.111 E-score.

Consider AGGGACCA, for which the binding signal is -0.0833 E-score.

As to TAAATAAA, the binding signal turned out to be 0.162 E-score.

As for AATTACAT, the binding signal was determined as 0.339 E-score.

TCGAGGCA: the binding signal was 0.00484 E-score.

Turning to ATTATACG, the binding signal came out at 0.388 E-score.

Consider GCCCATTA, for which the binding signal was -0.125 E-score.

With AAAATGTG, the binding signal is 0.218 E-score.

In the case of CCTATCGA, the binding signal was determined as 0.117 E-score.

Turning to ATAGTTGC, the binding signal was 0.306 E-score.

In the case of AATAGATC, the binding signal was 0.161 E-score.

Turning to CCGTTCTA, the binding signal is 0.108 E-score.

For the sequence ATAGTAAC, the binding signal is 0.28 E-score.

Consider AACATATA, for which the binding signal turned out to be 0.208 E-score.

As to ATTATTTA, the binding signal worked out at 0.37 E-score.

As to CGGTCGTA, the binding signal was 0.261 E-score.

As for AGCTACCC, the binding signal was 0.025 E-score.

For the sequence AGCCAATG, the binding signal was found to be -0.162 E-score.

In the case of CATAGTGC, the binding signal is -0.076 E-score.

As to AGGTAGTG, the binding signal was -0.0194 E-score.

For the sequence AACTAACG, the binding signal amounted to 0.263 E-score.

ATAGTGTA: the binding signal was found to be 0.346 E-score.

Consider ATATATTA, for which the binding signal was found to be 0.447 E-score.

For the sequence AGGGACCC, the binding signal was found to be -0.173 E-score.

GTATTATA: the binding signal came to 0.388 E-score.

Take GACTACTA: the binding signal worked out at 0.373 E-score.

For the sequence AAAAGAGA, the binding signal worked out at 0.147 E-score.

For AAACTGTT, the binding signal came out at -0.043 E-score.

On to AATAGTAC, for which the binding signal was 0.293 E-score.

Take AAGTAGTG: the binding signal stood at 0.211 E-score.

Turning to AGTAGGTC, the binding signal is 0.159 E-score.

As for GATATACC, the binding signal was 0.153 E-score.

On to CAAAATAA, for which the binding signal is 0.0411 E-score.

GATCCAAC: the binding signal amounted to -0.164 E-score.

Consider ATAGTTCA, for which the binding signal is 0.265 E-score.

Regarding CATATATG, the binding signal was 0.306 E-score.

As to CTGCAACA, the binding signal came to 0.0545 E-score.

With CTATTTAA, the binding signal was 0.14 E-score.

Regarding AAGATGAG, the binding signal stood at 0.0366 E-score.

Turning to CAATGTAC, the binding signal turned out to be 0.204 E-score.

For the sequence AGTAGAAG, the binding signal was 0.276 E-score.

On to AAAAACTC, for which the binding signal was determined as 0.113 E-score.

Regarding CGTTTACC, the binding signal came out at -0.0458 E-score.

With CAGGGCTA, the binding signal was -0.0484 E-score.

For AATAATAG, the binding signal worked out at 0.405 E-score.

AATATAAA: the binding signal came to 0.361 E-score.

Regarding ACTGAAGT, the binding signal was 0.155 E-score.

For ATACAAAT, the binding signal was determined as 0.337 E-score.

In the case of AGAATATA, the binding signal is 0.231 E-score.

Turning to GATTTACC, the binding signal was 0.187 E-score.

With ACAGTCCC, the binding signal turned out to be -0.126 E-score.

As to ATAATACA, the binding signal was 0.242 E-score.

As for AGAGTACT, the binding signal was 0.169 E-score.

For the origin of these results see article PMC6212790, “How bacterial xenogeneic silencer rok distinguishes foreign from self DNA in its resident genome”.
